99 compounds from PubChem BioAssay AID2315 (National Center for Advancing Translational Sciences (NCATS), 2010) can be followed below.

Screen size: about 290,000 compounds; about 27,000 (9.3%) were called active. The sample as a whole holds a higher share of actives than the screen did. Values without a mark were called inactive. No stated cut-off is given here; in the data, active means inhibition mostly above about 28% (no sharp cut-off); inactive means mostly below about 43%.

This experiment is described as follows: A qHTS for Small Molecule Inhibitors of Shiga Toxin. Further: 0% is about no effect. The conditions noted are these: Vero cells, Shiga toxin protein synthesis inhibition reporter; at 38.7 µM, hits give high values.
As to `COc1cc(CCC(=O)Nc2ccncc2Cl)cc(OC)c1OC`, the inhibition (commonly the relative decrease from the control value, in per cent) was -2.22%.
As to `CC(C)CNC(=O)CC(NCC(C)C)C(=O)O` (centres undefined), the inhibition was -15%.
In the case of `Cc1ccc(N(CC(=O)Nc2cccc(N(C)S(C)(=O)=O)c2)S(C)(=O)=O)cc1`, the inhibition is -15.9%.
With `CCOC(=O)C1(Cc2ccccc2C)CCCN(S(C)(=O)=O)C1` (centres undefined), the inhibition is -1.22%.
Turning to `c1ccc(CSc2nnc(-c3ccco3)c(-c3ccco3)n2)cc1`, the inhibition is -7.92%.
Under `CC(OC(=O)c1ccccc1OCc1ccc(Cl)cc1)C(N)=O` (centres undefined) stands -20.8%; under `CC1CCN(C(=O)Cn2cc(C(=O)c3ccco3)c3ccccc32)CC1`, 21.4%; under `Cc1noc(C)c1COc1ccc2ccc(=O)oc2c1`, -4.36%.
On to `O=C(CN1CCN(c2ccc(O)cc2)CC1)Nc1ccc(-c2ccccc2)cc1`, for which the inhibition was 2.35%.
For `COC(=O)c1cccc(C(=O)N2CCCC(Nc3ccc4c(c3)OCCO4)C2)c1` (centres undefined), the inhibition was 2.25%.
Regarding `COc1cccc(C(=O)Nc2nnc(S(=O)(=O)N3CCCCC3)s2)c1`, the inhibition was 6.87%.
As for `COc1ccc(NC(=O)CSc2nc(C)cs2)cc1`, the inhibition was 66.4% (active).
Turning to `Brc1ccccc1/C=N/Nc1nc2ccccc2o1`, the inhibition was 68.5% (active).
Take `c1ccc(CSc2nnc(-c3ccco3)n2Cc2ccccc2)cc1`: the inhibition is 94.3% (active).
On to `Cc1c(CC(=O)NCC(=O)NCC(=O)O)c(=O)oc2cc3oc4c(c3cc12)CCCC4`, for which the inhibition was 2.91%.
As to `CCCCC(CCC(=O)Nc1ccc(C(=O)OCC)cc1)C(=O)O` (centres undefined), the inhibition is -3.77%.
Turning to `FC(F)(F)c1cccc(NC(=S)Nc2cccc(Cl)c2)c1`, the inhibition is 1.44%.
Turning to `Cc1cc(C)cc(N(CCC#N)C(=O)CN2C(=O)NC3(CCCC3)C2=O)c1`, the inhibition is 23%.
Under `Cc1ccc(S(=O)(=O)N(C)CC(=O)OCC(=O)Nc2ccccc2)cc1` stands 10.4%; under `COC(=O)c1c(NC(C)=O)sc(C(=O)Nc2ccccc2OC)c1C`, -23.1%; under `Cc1n[nH]c(=O)n1-c1ccc(C(C)C)cc1`, -1.39%.
Take `CSc1ccccc1-c1nnc(-c2ccc(Cl)cc2)o1`: the inhibition is 0% (active).
As for `O=C(c1cnn2ccccc12)N1CCc2ccccc21`, the inhibition is 97.7% (active).
In the case of `Cc1cc(-c2n[nH]c(=S)n2/N=C/c2ccco2)n[nH]1`, the inhibition is -9.01%.
Take `Cc1cc(C)c(OCC(=O)N(Cc2cccs2)C2CCS(=O)(=O)C2)c(C)c1` (centres undefined): the inhibition is 12.7%.
Then `Nc1cccc(CCc2nc3ccccc3[nH]2)c1`, with 91.8% (active); and `Cc1[nH]c2ccccc2c1C(=O)CN1CC(C)CC(C)C1` (centres undefined), with -6.33%; and `CNC(=O)COC(=O)c1cc(-c2ccc(OC)cc2)nc2ccccc12`, with 54.5% (active).
Take `COc1cccc(CNC(=O)Cn2c(=O)oc3cc(S(=O)(=O)N4CCCCC4)ccc32)c1`: the inhibition is -6.29%.
Then `O=C(OCC(=O)c1cccs1)c1ccc([N+](=O)[O-])o1`, with 41.9%.
With `CCCCC[C@H]1CN(C2CCCCC2)C(=O)[C@@H]1CC(=O)NCc1ccc(OC)cc1`, the inhibition is -2.81%.
Under `COc1ccc(C(C(=O)NC(C)(C)C)N(Cc2ccc(F)cc2)C(=O)CCC(=O)Nc2cc(C)on2)cc1` (centres undefined) stands -4.11%; under `C/C=C/C(=O)OCc1csc(CC(=O)Nc2ccccc2C)n1`, -12.5%; under `COc1cc(/C=N\NC(=O)CNC(=O)c2cccc([N+](=O)[O-])c2)ccc1O`, -6.08%.
In the case of `COc1cccc(-c2nc3cc(C)ccc3o2)c1`, the inhibition was 65% (active).
Regarding `COc1ccc(-c2nc(CCNC(=O)c3ccc(Br)o3)cs2)cc1`, the inhibition was 20.3% (active).
As to `O=C(N/N=C/c1cccc(Br)c1)c1ccc(N2CCCC2=O)cc1`, the inhibition was 18.7%.
Turning to `Cc1cc(=O)[nH]c(N/N=C/c2ccc3c(c2)OCCO3)n1`, the inhibition was 44.5% (active).
`COc1ccccc1CNS(=O)(=O)CC12CCC(CC1=O)C2(C)C` (centres undefined): the inhibition was -4.21%.
As to `O=[N+]([O-])c1cc(C(F)(F)F)ccc1NN=C1CCCC1`, the inhibition was 9.47%.
Take `Cc1ccn(-c2cccc(-n3ccc(C)n3)n2)n1`: the inhibition is 132% (active).
For `CC(NC(=O)c1cc(=O)[nH]c2ccccc12)c1ccc(F)cc1F` (centres undefined), the inhibition was 9.23%.
On to `O=C(NCc1ccccn1)c1ccc2nc(-c3ccco3)c(-c3ccco3)nc2c1`, for which the inhibition is 5.29%.
Then `CC(C)OC(=O)c1ccc(COc2ccc3ccc(=O)oc3c2)o1`, with 56.4% (active); and `Cc1ccc(NC(=S)N2CCCC(c3ccccc3)=N2)cc1`, with -2.73%; and `COc1ccc(C)cc1NC(=O)Nc1ccccc1SC`, with -0.581%.
On to `O=c1c2ccccc2nnn1CSc1nnnn1-c1ccccc1`, for which the inhibition was 62.9%.
Then `Cc1cccc(COc2ccccc2/C=N/Nc2ccc([N+](=O)[O-])cc2)c1`, with -8.03%; and `CC(Sc1nnc(CNC(=O)c2ccccc2F)n1C)C(=O)Nc1nccs1` (centres undefined), with -6.1%.
Take `O=C(CNC(=O)c1ccc(F)cc1)c1ccccc1`: the inhibition was 90.2% (active).
`O=C(NCCCn1ccnc1)C1CCCN(S(=O)(=O)c2cc(Cl)ccc2Cl)C1` (centres undefined): the inhibition is -13%.
Turning to `O=C(NCCN1CCOCC1)c1ccc2c(c1)N(Cc1ccc(Cl)cc1)CCS2`, the inhibition was -14%.
For the compound `COc1ccc(C(C(O)C(=O)c2c[nH]c3ccccc23)N2CCN(c3ccccc3)CC2)cc1` (centres undefined), the inhibition was -5.67%.
With `Oc1ccc(-c2nncn2-c2ccccc2)cc1`, the inhibition is -7.57%.
With `CCOc1ccc(NC(=O)CCCCCN2C(=O)[C@@H]3Cc4ccccc4CN3C2=O)cc1`, the inhibition is 3.39%.
`CCOC(=O)C1CCN(C(=O)Cn2nc(C)c3c(C)n(-c4ccccc4)nc3c2=O)CC1`: the inhibition is -6.47%.
Take `COc1ccccc1N(CC(=O)N/N=C(\C)c1ccccc1O)S(=O)(=O)c1ccc(C)cc1`: the inhibition is -3.24%.
As for `CC(C)c1cc(C(N)=O)c(NC(=O)c2cccc(COc3ccc(Br)cc3)c2)s1`, the inhibition is 199% (active).
With `CC1=NN(c2ccccc2)C(=O)C1C(=O)c1ccc([N+](=O)[O-])cc1` (centres undefined), the inhibition is 27.4%.
Consider `COc1ccc(-c2nc3n(c(=O)c2C#N)CCS3)c(OC)c1`, for which the inhibition is -7.88%.
For `CCC1C(=O)NCCN1C(=O)c1ccc2nc(Cc3ccc(OC)cc3)oc2c1` (centres undefined), the inhibition was 3.17%.
As for `COc1ccc(S(=O)(=O)N2CCC(C(=O)NCc3ccco3)CC2)cc1C`, the inhibition was -3.78%.
As to `Cc1ccc(C(=O)N2CCCCCC2)cc1Br`, the inhibition was 20.5%.
Under `COc1cc(CCC(=O)OCC(=O)Nc2cccc(S(N)(=O)=O)c2)cc(OC)c1OC` stands -3.91%.
Take `CC(C)C(NC(=O)c1ccc(Cl)cc1)C(=O)O` (centres undefined): the inhibition is -21.4%.
Turning to `CN(C)S(=O)(=O)N1CCC(Oc2cccc(C(=O)NCCCC3CCCC3)c2)CC1`, the inhibition was 56.6% (active).
Then `O=C1CCCc2nn(-c3ccccc3)nc21`, with 54.6% (active); and `CCn1c(SCC(=O)c2ccc3ccccc3c2)nnc1-c1cccs1`, with -3.35%; and `Oc1ccc(Br)cc1C=Nc1ccc2[nH]ncc2c1`, with -11.4%.
Regarding `CC(=O)Nc1cccc(/C(C)=N/NC(=O)c2ccccc2Cl)c1`, the inhibition is 22%.
For the compound `CN(C)C(=S)Nc1ccc(Br)cc1Cl`, the inhibition is 23.8%.
Then `O=C(CN1CCN(CC(=O)Nc2ccc3c(c2)OCO3)CC1)Nc1ccc(F)cc1`, with -14.4%; and `Cc1ccc(NNC(=O)c2cccs2)cc1Cl`, with 22.1%; and `O=C(NCc1ccccc1)c1ccc(S(=O)(=O)Nc2cccc(C(F)(F)F)c2)cc1`, with -3.31%.
`NS(=O)(=O)c1ccc(N=Nc2c(O)[nH]c3ccc(Br)cc23)cc1`: the inhibition is 58.5%.
Consider `CC(C)(C)NC(=O)CN(Cc1cccs1)C(=O)CNS(=O)(=O)c1ccccc1`, for which the inhibition is 41.4%.
With `COc1cccc(NC(=O)CSc2nnc(Cc3ccc(OC)c(OC)c3)o2)c1`, the inhibition was -3.46%.
For the compound `COC(=O)CN1C(=O)[C@H]2[C@@H](/C=C/c3ccccc3)N3C(=O)CN(Cc4ccccc4)C(=O)[C@@]3(Cc3ccccc3)[C@H]2C1=O`, the inhibition is -2.54%.
As for `C/C(=N/NC(=S)Nc1ccccc1)c1ccc2c(c1)OCO2`, the inhibition is 67.4%.
`COc1ccc(CN2CC(C(=O)NC3CCCCC3)CC2=O)cc1` (centres undefined): the inhibition is -6.86%.
Then `N#Cc1cccc(CN2CCC(=O)N([C@H](CO)c3ccccc3)CC2)c1`, with -4.45%; and `CCN1CCN(c2ccc(NC(=O)c3cnccn3)cc2)CC1`, with 48.5% (active).
Then `CN(c1ccccc1)S(=O)(=O)c1ccc(NC(=O)COc2ccccc2)cc1`, with -5.47%; and `Cc1ccc(C)c(NC(=O)c2cc(-c3cc(C)cc(C)c3O)n[nH]2)c1`, with 1.58%.
As to `Cc1cc(-c2ccc(C)c(S(=O)(=O)NC(C)Cc3ccco3)c2)on1` (centres undefined), the inhibition is -1.68%.
As for `CN(C(=O)COc1ncnc2c1cnn2-c1ccccc1)C1CCCCC1`, the inhibition is 20.6%.
As to `CCCCc1ccc(NC(=S)NCCCN2CCOCC2)cc1`, the inhibition was -8.23%.
Turning to `CCCc1nc(NCc2ccc3c(c2)OCO3)c2nnn(Cc3ccccc3Cl)c2n1`, the inhibition was 7.73%.
Turning to `Cc1ccc(Nc2nnc(SCc3ccccc3)s2)cc1`, the inhibition was 78.2% (active).
As for `OCCNCCCCOc1ccccc1F`, the inhibition was -2.38%.
In the case of `O=C(CSc1ncccn1)NC(=O)NCc1ccccc1`, the inhibition is 34.2%.
Turning to `COCCN1C(=O)N(c2ccc(Cl)cc2)C(=O)C1CC(=O)Nc1cc(OC)cc(OC)c1` (centres undefined), the inhibition is 0.637%.
For `COc1ccc(C2CC(c3cccs3)=NN2C(=O)CCC(=O)O)cc1OC` (centres undefined), the inhibition is -4.61%.
Consider `O=C(Nc1ccc(F)cc1)c1cccnc1N1CCOCC1`, for which the inhibition was 28.6%.
In the case of `COc1cc(OC)c(C(=O)Nc2ccc(N(C)C)cc2)cc1OC`, the inhibition was 77.9% (active).
Then `O=C(CSc1nc(-c2ccco2)cc(C(F)(F)F)n1)NCc1cccs1`, with -12.1%.
Take `CN=C1C=C/C(=N/N=c2\ccn(O)cc2C)C=C1C`: the inhibition was 20.1% (active).
Under `COc1cc(NC(=O)CCS(=O)(=O)c2ccc3c(c2)oc(=O)n3C)cc(OC)c1` stands 15.8%.
Take `COc1ccc(C(=O)NCCCN2CCOCC2)cc1Br`: the inhibition was -13.5%.
